Measured values: PubChem BioAssay AID720504 (National Center for Advancing Translational Sciences (NCATS), 2013)
Among all 360,000 compounds or so, about 10,000 (2.8%) were called active. Not shown: some 4% with an inconclusive outcome. This excerpt belongs to a sample that is enriched for actives. Unmarked numbers belong to inactive results. Calls follow the shape of the dose curve; as a rule, active = well fitted inhibition curve with a large enough effect; inconclusive = small, poorly fitted or top-dose-only effect; inactive = flat fitted curve, though single readings scatter.

These compounds were tested against Serine/threonine-protein kinase PLK1 (Homo sapiens) (UniProt P53350) (assay: qHTS for Inhibitors of PLK1-PDB (polo-like kinase 1 - polo-box domain): Primary Screen). Conditions: Plk1 PBD binding of FITC phosphopeptide, fluorescence polarization.
% is scaled to controls: 0 for no effect and ±100 for the full control effect; potency is read from the fitted curve at half-maximal effect.
Also: nearly all actives have a fitted effect of over 65% in size.
For max response, negative = inhibition in this document: series mostly up to about 57 µM.

Serine/threonine-protein kinase PLK1 (Homo sapiens), sequence (P53350 whole entry, looked up, the tested form may be a part): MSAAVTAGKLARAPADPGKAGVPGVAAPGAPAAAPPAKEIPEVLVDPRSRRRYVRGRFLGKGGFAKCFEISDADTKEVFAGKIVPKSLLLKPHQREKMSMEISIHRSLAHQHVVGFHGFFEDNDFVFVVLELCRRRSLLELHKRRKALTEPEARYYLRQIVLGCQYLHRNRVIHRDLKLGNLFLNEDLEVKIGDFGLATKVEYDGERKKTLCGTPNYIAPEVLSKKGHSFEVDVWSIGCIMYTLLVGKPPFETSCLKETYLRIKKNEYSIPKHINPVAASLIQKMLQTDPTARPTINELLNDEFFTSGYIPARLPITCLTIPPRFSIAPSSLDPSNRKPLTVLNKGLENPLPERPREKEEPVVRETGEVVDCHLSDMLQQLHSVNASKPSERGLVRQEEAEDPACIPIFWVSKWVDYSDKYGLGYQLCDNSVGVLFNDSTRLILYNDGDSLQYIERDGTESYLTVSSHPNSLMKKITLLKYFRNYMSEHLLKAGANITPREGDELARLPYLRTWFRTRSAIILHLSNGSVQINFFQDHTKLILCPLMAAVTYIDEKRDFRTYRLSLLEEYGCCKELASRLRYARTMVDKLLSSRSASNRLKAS

Row | SMILES | max response, negative = inhibition [%] | Potency
1 | CCCS(=O)(=O)NC(=O)C1(C)CCCN(C(=O)c2ccnc(Cl)c2)C1 (stereo not drawn) | 3.92 | 
2 | CC1(C(=O)NS(=O)(=O)Cc2cccc(Cl)c2)CCN1C(=O)Cc1ccc(Cl)cc1Cl (stereo not drawn) | -4.29 | 
3 | Cc1c(Br)cc(C(=O)N2CCCCCC2)c(C)c1C | -5.8 | 
4 | C=CCOc1cccc(C2C(C(=O)c3ccc(C)o3)=C(O)C(=O)N2CCN2CCOCC2)c1 (stereo not drawn) | -19.4 | 
5 | CCN(CC)C(=O)C1=C(C)N(Cc2ccc(OC)cc2)C(=O)C(CC(=O)NCc2ccco2)C1 (stereo not drawn) | 5.53 | 
6 | CCC(c1nnnn1-c1ccc2c(c1)OCCO2)N1CCN(c2ccc(C(F)(F)F)cn2)CC1 (stereo not drawn) | 3.69 | 
7 | Cc1ccc(S(=O)(=O)N2[C@@H](c3ccc(Br)cc3)C(C(=O)O)=C[C@H]2CC2CCCC2)cc1 |  | 23.8 µM (active)
8 | Cc1cccc(NC(=S)N2CCC(c3nc4ccccc4s3)CC2)c1 | -1.09 | 
9 | O=C(Nc1ccc2c(c1)OCCO2)C1c2ccccc2OCC(=O)N1Cc1ccccn1 (stereo not drawn) | -7.8 | 
10 | CC(=O)OCC(C)n1c(=O)c2ccccc2n1C(C)=O (stereo not drawn) | 1.28 | 
11 | COc1ccc(N2CCN(C(=O)Cn3cnc4sc(C)c(S(=O)(=O)N5CCOCC5)c4c3=O)CC2)cc1 | -11.3 | 
12 | CC1=NN(C(=O)c2ccc(Br)cc2)C(O)(c2ccccc2)C1 (stereo not drawn) | -4.08 | 
13 | COc1ccc(CS(=O)/C(Cl)=C(/Cl)C(=O)Nc2ccc(OC)nc2)cc1 (stereo not drawn) |  | 2.67 µM (active)
14 | COC(=O)C1(C(=O)OC)C[C@H](c2ccccc2)N(Cc2ccccc2OC)[C@@H]1c1ccccc1 | -15.2 | 
15 | CSc1ncnc2c1ncn2CCCNCc1cccs1 | -6.17 | 
16 | CCOC(=O)c1c(C)[nH]c(C)c1C(=O)COC(=O)/C=C/c1cccc([N+](=O)[O-])c1 | 1.23 | 
17 | Cc1ccc(-c2ccc(CN3C(C)C(=O)N(Cc4cn(CCC5OCCCO5)nn4)CCS3(=O)=O)cc2)cc1 (stereo not drawn) | -2.81 | 
18 | CC1(C)CN(Cc2cccnc2)C(=O)[C@H]1CC(=O)Nc1ccc(Br)cc1 | 2.66 | 
19 | C[C@H](NC(=O)[C@@H]1CCCN1C(=O)[C@@H]1CCCN1C(=O)c1ccccc1)c1ccccc1 | -0.0066 | 
20 | COc1ccccc1OCCOc1ccc(/C=C2\C(=N)N3N=C(C)SC3=NC2=O)cc1 | -15.8 | 
21 | O=C(O)c1ccccc1CSc1nc2ccccc2s1 |  | 8.44 µM (active)
22 | COc1ccc(NC(=O)C2=NNC(=O)CC2)cc1S(=O)(=O)N1CCCCC1 |  | 16.8 µM (active)

Row | SMILES | max response, negative = inhibition [%] | Potency
23 | CCCNC(=O)C1(C)CCCN(Cc2c(C)nn(-c3ccccc3)c2C)C1 (stereo not drawn) | 2.73 | 
24 | CC1=CC(=C(C#N)c2nc3ccccc3s2)C=C(C)N1c1ccc(F)cc1F |  | 21.2 µM (active)
25 | C=CCn1c(=S)[nH]c2scc(-c3ccco3)c2c1=O |  | 26.7 µM (active)
26 | CCN(CC)C(=O)C1=C(C)N(Cc2ccc(F)cc2)C(=O)C(CC(=O)NCc2cccc3ccccc23)C1 (stereo not drawn) | -13.9 | 
27 | COc1cc(C2/C(=C(\O)c3ccc4c(c3)CC(C)O4)C(=O)C(=O)N2Cc2ccco2)ccc1O (stereo not drawn) | -6.21 | 
28 | COc1ccc(OCc2n[nH]c(=S)n2N)cc1 |  | 3.77 µM (active)
29 | O=C1CCC(=O)N1CCC(=O)N(C(=O)NC1CCCCC1)C1CCCCC1 | -3.92 | 
30 | COc1ccc(C(=O)N2CCCCC2c2cc(C(=O)Nc3ccccc3)no2)cc1 (stereo not drawn) | -2.81 | 
31 | Brc1ccc(-c2nn[nH]n2)cc1 |  | 23.8 µM (active)
32 | CCOC(=O)c1ccccc1CN1C(=O)c2ccccc2S1(=O)=O | -6.41 | 
33 | O=C(/C=C/c1ccccc1Cl)Nc1ccc(S(=O)(=O)Nc2ncccn2)cc1 | -7.83 | 
34 | O=C(C1CC(=O)N(c2ccc(F)cc2)C1)N1CCN(c2ccccc2)CC1 (stereo not drawn) |  | 18.9 µM (active)
35 | CC(=O)Nc1ccc(-c2ccnc3c2CC(C(=O)NC(C)C)O3)cc1 (stereo not drawn) | -3.44 | 
36 | CC(C)c1ccc(OCC(O)Cn2cnc3ccccc32)cc1 (stereo not drawn) | -4.3 | 
37 | O=C(Nc1ccc(Cl)cc1)c1csc([C@H]2C[C@H](O)[C@@H](CO)O2)n1 | -10.3 | 
38 | Cc1nc2ccccn2c(=O)c1NC(=O)c1ccc(Br)o1 | -0.655 | 
39 | COc1ccc(C2CC(c3ccc([N+](=O)[O-])cc3)=NN2C(C)=O)cc1 (stereo not drawn) | -7.83 | 
40 | CCCCOC(=O)CNc1nnc(SCC(=O)OCC)[nH]c1=O |  | 13.4 µM (active)
41 | O=C(NC1CCCC1)C1c2ccccc2OCC(=O)N1CC(F)(F)F (stereo not drawn) | -3.82 | 
42 | O=C(NCCOc1ccccc1)N1[C@H]2CC[C@@H]1C=C(c1ccc(F)cc1OCc1ccccc1)C2 | -5.72 | 
43 | N#Cc1nc(COc2ccc(Cl)cc2)oc1N1CCCC1 | -6.72 | 
44 | CCc1c(C)sc(NC(=O)c2ccc(Br)o2)c1C(=O)OC | -7.98 | 

Row | SMILES | max response, negative = inhibition [%] | Potency
45 | CN(C)[C@@H]1C(=O)C(C(N)=O)=C(O)[C@@]2(O)C(=O)C3=C(O)c4c(O)ccc(Cl)c4[C@@H](O)[C@H]3C[C@@H]12 | -16.8 | 
46 | Cc1ccc(CSCC2Nc3ccc(C(=O)N4CCN(c5ccc(F)cc5)CC4)cc3NC2=O)cc1 (stereo not drawn) |  | 8.44 µM (active)
47 | O=C(COC(=O)/C=C/c1ccc(Cl)cc1)NC1CCS(=O)(=O)C1 (stereo not drawn) | 3.25 | 
48 | COCCCN1C(=O)C(CC(=O)NCc2cccs2)CC(C(=O)N2CCOCC2)=C1C (stereo not drawn) | -4.29 | 
49 | CSc1nccc(NC(=O)c2ccc(C(C)(C)C)cc2)n1 | -8.27 | 
50 | COc1ccc(NC(=O)C2(C)Cc3c(-c4ccc(C(N)=O)cc4)ccnc3O2)cc1 (stereo not drawn) | -13.3 | 
51 | CCCCCCn1c(=O)n2n(c1=O)C[C@]1(OC(=O)NCc3ccc(OC)c(OC)c3)CN(S(=O)(=O)c3ccc(C)cc3)C[C@]1(O)C2 | -2.55 | 
52 | COCCCNC(=O)c1ccc(CNS(=O)(=O)c2ccc(NC(C)=O)cc2)cc1 |  | 26.7 µM (active)
53 | O=C(CCc1ccc(O)cc1)NN=Cc1cc(Br)ccc1O | -9.45 | 
54 | CCCNC(=O)c1cc(C2CCCN(C(=O)c3ccc4c(c3)CCO4)C2)on1 (stereo not drawn) | -6.48 | 
55 | CC(=O)Nc1cccc(/C(C)=N/NC(=O)c2c(-c3ccccc3Cl)noc2C)c1 | -10.9 | 
56 | COc1ccc(-n2cc(-c3ccccc3)c3c(=S)nc[nH]c32)cc1 | -12.3 | 
57 | CN(C(=O)CN1CCN(c2cc(-c3ccc(OCc4ccccc4)cc3)ncn2)CC1)c1ccccc1 | 2.08 | 
58 | CCC(=O)N1CCC(C)(C(=O)Nc2cc(OC)c(OC)c(OC)c2)C1 (stereo not drawn) | 4.76 | 
59 | OC(c1ccccc1)(c1ccccc1)C1CCN(CCCOc2ccccc2)CC1 | 0.305 | 
60 | NS(=O)(=O)c1ccc(NC(=S)NNC(=O)c2cccs2)cc1 |  | 29.9 µM (active)
61 | O=C(CN1CCN(Cc2ccccc2)CC1)NC(c1ccccc1)c1ccccc1 | -13.1 | 
62 | Cc1cccc(C)c1NC(=O)C(c1ccc(C(F)(F)F)cc1)n1c(=O)c(-c2ccco2)nc2ccccc21 (stereo not drawn) | -16.2 | 
63 | CC(=O)NC(c1ccccc1)c1nc(-c2cccc(C(C)C)c2)cs1 (stereo not drawn) | 4.75 | 
64 | CC1(C(=O)NS(=O)(=O)c2ccc(C#N)cc2)CCN1C(=O)c1ccc(C2CCCCC2)cc1 (stereo not drawn) | -18.9 | 
65 | Cc1ccc(CN(C)C[C@@H]2OCc3cnnn3CCCC(=O)N([C@@H](C)CO)C[C@H]2C)cc1 | -4.71 | 
66 | Cc1noc(C)c1S(=O)(=O)N(C)C[C@H]1OCCCC[C@@H](C)Oc2ccc(NC(=O)CCCN(C)C)cc2C(=O)N([C@H](C)CO)C[C@@H]1C | -12.6 | 

Row | SMILES | max response, negative = inhibition [%] | Potency
67 | CCc1nc2c(OCCOc3ccc(F)cc3)cccn2c1N(C)C(=O)c1ccccc1F | -3.7 | 
68 | CC(Sc1nnnn1C)C(=O)NC(=O)NC1CCCCC1 (stereo not drawn) | -1.5 | 
69 | COc1ccccc1CNC(=O)c1ccc(CS(=O)(=O)c2ccccc2)o1 | -4.65 | 
70 | CCN(CC)S(=O)(=O)c1ccc(N(C)Cc2cccc(OC)c2OC)nc1 | -1.33 | 
71 | Cn1c(CNC(=O)c2ccco2)nnc1SCC(=O)N1CCN(c2ccccc2)CC1 | -4.04 | 
72 | COC(=O)[C@@]1(Sc2ccc(C)cc2)CC(=O)N(c2cccc(SC)c2)[C@@H]1c1ccccc1 | -14.8 | 
73 | N#Cc1ccc(-c2nc3c(Cl)cc(C(F)(F)F)cn3c2Cc2ccccc2C(F)(F)F)cc1 | 1.56 | 
74 | CC(=O)c1ccc(N2Cc3ccccc3C2)cc1 | -10.7 | 
75 | CN(C)c1nc(NN)nc(Nc2ccc(F)cc2)n1 | 4.54 | 
76 | CCC(C(=O)Nc1c(C)cccc1C)n1c(-c2cc(C)cs2)nc2ccccc21 (stereo not drawn) | -9.18 | 
77 | CCc1nc2ccc(C(=O)N(C)Cc3ccco3)cn2c1N(C)C(=O)Cc1ccccc1 | -2.7 | 
78 | CCOC(=O)Cc1c(C)nc2c(C#N)c(C)nn2c1C |  | 18.9 µM (active)
79 | Cc1ccc(S(=O)(=O)N2C[C@H]3C(=O)C[C@@H](c4cccc5ccccc45)N(S(=O)(=O)c4ccc(C)cc4)[C@H]3C[C@H]2c2ccc(Cl)cc2)cc1 | -18.3 | 
80 | CC(C)(C)c1ccc(C(=O)CSc2ncn[nH]2)cc1 |  | 20 µM (active)
81 | O=C(c1cc(C2CCCCN2S(=O)(=O)c2ccccc2)on1)N1CCOCC1 (stereo not drawn) | 3.83 | 
82 | O=C(N/N=C/c1cccc(Br)c1)c1ccc(N2CCCC2=O)cc1 |  | 26.7 µM (active)
83 | COc1ccc(NC(=O)C2(C)Cc3c(-c4cccc(NC(C)=O)c4)ccnc3O2)cc1 (stereo not drawn) | 1.6 | 
84 | Cc1csc(NC(=O)c2ccc(-c3ccc(Cl)cc3Cl)o2)n1 | -15 | 
85 | CN(C)C(CNC(=O)c1cccc(S(=O)(=O)N2CCc3ccccc3C2)c1)c1ccccc1 (stereo not drawn) | -5.08 | 
86 | CCOc1ccc(NS(=O)(=O)c2ccc(C(=O)NCC3CCCO3)cc2)cc1 (stereo not drawn) | 1.53 | 
87 | Cn1c(Cc2cccc3ccccc23)nnc1SCC(=O)N1CCN(c2cccc(Cl)c2)CC1 |  | 29.9 µM (active)
88 | CC(C)N(C(=O)COC(=O)c1ccccc1C(=O)N1CCN(c2ccc(F)cc2)CC1)C(C)C | -8.86 | 
